# According to PubChem BioAssay (NCI):
# The panel holds about 83,000 compounds, 20% with a hit somewhere; the sample as a whole holds those more often.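 Plates (96-well) were seeded with cells, treated with compound at one concentration, and incubated for 48 hours before percent growth was determined.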 Unmarked numbers belong to inactive results. The source made the active and inactive calls. How the source made its calls: active means growth percent below 10; inactive means the rest.
# What was measured:
# Assay in all cases: NCI-60 one-dose screen, 48 h (100 = growth as untreated, 0 = no growth, -100 = all killed)
# Conditions in all cases: 10 µM
# NCI-H23 lung = tested on: NCI-H23 lung
# NCI-H226 lung = tested on: NCI-H226 lung
# NCI-H322M lung = tested on: NCI-H322M lung
# HOP-62 NSCLC = tested on: HOP-62 NSCLC
# NCI-H460 lung = tested on: NCI-H460 lung
# NCI-H522 lung = tested on: NCI-H522 lung
# A549/ATCC NSCLC = tested on: A549/ATCC NSCLC
# 786-0 renal = tested on: 786-0 renal
# COLO 205 colon = tested on: COLO 205 colon
# DU-145 prostate = tested on: DU-145 prostate
# MALME-3M melanoma = tested on: MALME-3M melanoma
# MDA-MB-231 breast = tested on: MDA-MB-231 breast
# RXF 393 renal = tested on: RXF 393 renal
# SF-268 CNS = tested on: SF-268 CNS
# SF-295 CNS = tested on: SF-295 CNS
# SF-539 CNS = tested on: SF-539 CNS
# UACC-257 melanoma = tested on: UACC-257 melanoma
# M14 melanoma = tested on: M14 melanoma
# K-562 leukemia = tested on: K-562 leukemia
SMILES,growth (NCI-H23 lung) [%],growth (NCI-H226 lung),growth (NCI-H322M lung) [%],growth (HOP-62 NSCLC) [%],growth (NCI-H460 lung) [%],growth (NCI-H522 lung),growth (A549/ATCC NSCLC) [%],growth (786-0 renal) [%],growth (COLO 205 colon),growth (DU-145 prostate) [%],growth (MALME-3M melanoma),growth (MDA-MB-231 breast) [%],growth (RXF 393 renal),growth (SF-268 CNS) [%],growth (SF-295 CNS) [%],growth (SF-539 CNS),growth (UACC-257 melanoma) [%],growth (M14 melanoma),growth (K-562 leukemia) [%]
O=C1c2ccccc2C(=O)N1OCc1ccccc1,111,91.4%,93.4,95.4,113,96.5%,122,99.5,108%,112,98.2%,104,122%,106,110,102%,122,108%,
CC(=O)Nc1cccc(NC(C)=O)n1,128,103%,104,101,104,100%,108,101,123%,110,91.5%,107,,100,108,103%,102,103%,96.6
O=C1OC[C@H]2[C@H](c3ccc(O)c(O)c3)c3cc(O)c(O)cc3C[C@H]12,13.4,116%,130,130,122,19.4%,,110,108%,108,140%,129,,116,124,122%,147,120%,180
Nc1nc(N)c2cc(S(=O)(=O)c3cccc(C(F)(F)F)c3)ccc2n1,53.5,69.2%,52.1,76.6,16.8,63.9%,15.9,38.1,62.5%,48,63.8%,67.9,62.2%,29.2,,51.4%,43.7,44.5%,17.7
COc1cc(C(N)=O)cc(OC)c1OC,101,102%,106,99.6,111,102%,,108,101%,112,110%,105,119%,101,100,98.9%,102,107%,112
O=C(c1ccc(Cl)cc1)c1ccccc1Cl,91.2,99.9%,97.9,93.7,103,90.7%,95.1,93.6,,123,103%,101,93.3%,111,92.3,89%,93.6,,96.8
O=S(=O)(O)C(Nc1ccccc1)c1ccccc1 (stereo not given),103,91.5%,97.6,100,102,102%,103,100,103%,110,,99.1,,107,107,93.6%,140,98.7%,87.6
C[C@@H](c1ccccc1)[C@@H](C(=O)O)c1ccccc1,100,98.8%,97.5,99.7,104,99.9%,101,99.5,107%,114,,110,,106,98.6,96.5%,98.8,101%,110
CC1(O)OC(COc2ccc(Cl)cc2)COC1O (stereo not given),102,102%,104,106,106,104%,106,105,126%,108,99.2%,,107%,104,103,97.3%,95.7,109%,104
Cc1ccncc1C(N)=O,119,95.4%,104,98.6,101,101%,108,106,124%,106,106%,116,,98.2,120,95.7%,110,103%,101
CN(C)c1ccc2nc3ccc(=N)cc-3sc2c1,14.7,77.1%,85.4,54.4,56.7,14.7%,13.6,66.2,,86.7,8.19% (active),11.5,70.7%,54.2,86.1,-11.3% (active),13.9,24.7%,20.1
CC(CC(=O)c1ccccc1)c1ccccc1 (stereo not given),106,98.4%,90.6,119,104,84.1%,,96.8,123%,112,93%,119,,110,95.8,105%,94.1,119%,102
Cc1nc2ccccc2c(C(=O)O)c1O,104,91%,117,88.3,110,104%,103,103,,127,,101,107%,110,,98.1%,96.7,90.3%,127
C1CNC(C2=NCCN2)=N1,106,103%,90.9,99.4,101,101%,,103,114%,100,101%,107,113%,94,101,98.5%,,103%,90.4
C/C(=N\O)C1(O)CCCCC1,99.5,97.7%,87.6,106,98.3,92.8%,102,99,99.4%,100,114%,94.7,,82.7,110,99.2%,98.3,110%,106
CCCNc1ccc(C2=NCCCN2)cc1,95.6,104%,88.7,94.9,103,94.2%,79.2,88.9,99.5%,103,,98.7,,98.9,91,102%,99.8,96.1%,89.8
CCCCNC1(C#N)CCN(Cc2ccccc2)CC1,86.8,104%,98.8,87,110,84.9%,110,84.5,,135,94.7%,104,107%,129,97.2,99.8%,107,76.6%,114
Cc1ccccc1C1N=C2Oc3ccccc3C=C2C(=O)N1 (stereo not given),48.7,3.49% (active),37.4,33.3,30.6,-32.7% (active),33.5,37.8,0.577% (active),20.4,51.8%,32.5,-4.6% (active),53.7,,-5.32% (active),56.2,-24.7% (active),24.2
